Compound activity deposited in PubChem by National Center for Advancing Translational Sciences (NCATS).
HT1080 IDH1KD tx – HT-1080 IDH1 knockdown cell toxicity (counter line); HT-1080 IDH1 knockdown viability, ATP luminescence, 48 h; Potency, µM (titrated, usually from 46.1 µM), hits mostly cytotoxic; hit rate 2% among 360,000; AID 686971
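Using the IDH1-knockdown HT-1080 line run in the same batch and compound series as the NT line, viability after 48 h at 37 °C was determined by CellTiter-Glo luminescence and expressed as % activity.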
TGFb SMAD3 inh – blocks TGF-b signaling; hit rate 1.2% among 410,000; Potency, µM (series often up to 46.1 µM), actives largely listed as inhibitors; HepG2 CAGA-GFP TGF-b/SMAD3 reporter, GFP fluorescence, 18 h; TGF-beta stimulated, 500 pg/mL final; note: nearly all actives have a fitted effect of over 65% in size
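HEPG2 CAGA-GFP, 1000 cells/well; 2 h settle, 37 C; cpd via pin tool; TGF-b 500 pg/mL final; 18 h, 37 C; GFP imaging ex488/em500-530; %Activity normalised to -TGF-b and +DMSO controls; CRC fit, curve class.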
HepG2 viability – kills HepG2 cells in TGF-b inhibitor counter-screen | HepG2 CAGA-GFP viability, ATP luminescence, 18 h | Potency, µM (series often up to 46.1 µM), usual class: cytotoxic | hit rate 0.76% among 410,000 | AID 588856
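HepG2 CAGA-GFP cells (1000/well, DMEM with 1% FBS) received compound, then TGF-beta at 500 pg/mL final, and were incubated 18 hours at 37 degrees C. Viability was read by CellTiter-Glo luminescence. Media-only wells were set as complete cell-killing and DMSO as no toxicity.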
DT40 TDP1 no CPT – qHTS for Inhibitors of human tyrosyl-DNA phosphodiesterase 1 (TDP1): qHTS in cells in absence of CPT; DT40 Tdp1-/- hTDP1 cells, no CPT, ATP luminescence, 48 h; Potency, µM (doses to about 46.2 µM), most hits filed as inhibitors; hit rate 15% among 420,000; note: nearly all actives have a fitted effect of over 55% in size
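No-CPT arm: Tdp1-/-;hTDP1 DT40 cells (400/well) plus compounds, incubated ≥48 hr at 37 °C. Readout CellTiter-Glo luminescence.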
HT1080-NT tox – kills 2HG-producing HT-1080-NT fibrosarcoma cells; HT-1080-NT fibrosarcoma viability, CellTiter-Glo ATP luminescence, 48 h; Potency, µM (top dose mostly 46.1 µM), actives largely listed as cytotoxic; hit rate 1.6% among 360,000; AID 686970;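 note: NT is the 2HG producing partner of a matched IDH1 knockdown line; nearly all actives have a fitted effect of over 55% in size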
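750 cells/well, RPMI + 5% FBS; 2 h settle, compound pin-transfer, 48 h at 37 degrees C. CellTiter-Glo 10 min RT, luminescence. Normalized to DMSO and media-only wells.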
TDP1 cell CPT – growth inhibition of DT40 Tdp1-/-;hTDP1 cells with camptothecin (screen for TDP1 inhibitors). chicken DT40 Tdp1-/-;hTDP1 cells + 20 nM CPT, ATP luminescence, 48 h. Potency, µM (titrated, usually from 46.2 µM), actives largely listed as inhibitors. hit rate 12% among 420,000. AID 686979; note: nearly all actives have a fitted effect of over 55% in size
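Chicken DT40 Tdp1-/- cells complemented with human TDP1, 400 cells/well, exposed to compounds plus 20 nM camptothecin for at least 48 h at 37 C; viability read as ATP content by CellTiter-Glo luminescence.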
A number is an active result; - = inactive; ? = inconclusive; . = no result given; ! = not confirmed by another sample; [ ] = dose if it differs, or a comment. In the library only some 17% were active in any assay of this set; here they are far more common. Calls come from the whole dose curve; as a rule, active = well fitted curve in the direction sought with a large enough effect; inconclusive = small, poorly fitted or top-dose-only effect, or another doubt; inactive = no such curve, though single readings can be large; an effect the other way counts as inactive or inconclusive.

SMILES	HT1080 IDH1KD tx	TGFb SMAD3 inh	HepG2 viability	DT40 TDP1 no CPT	HT1080-NT tox	TDP1 cell CPT
CN(CC1COc2ccccc2O1)C(=O)CCNS(=O)(=O)c1ccc(F)c(Cl)c1 (stereo not drawn)	-	-	-	?	-	-
Cc1ccc(C)c(N2CCN(C(=O)CN3C(=O)COc4ccc(S(=O)(=O)N5CCCC5)cc43)CC2)c1	.	-	-	.	.	.
Cc1ccc(NC(=O)c2cc(S(=O)(=O)NC3CCCCCC3)ccc2F)cc1F	.	?	13µM	?	.	?
COc1ccc(C2=Nc3ccccc3N(C(=O)c3ccc4ncccc4c3)C2C(=O)NC(C)(C)C)cc1 (stereo not drawn)	?	.	.	23µM	-	13µM
CC(C)Oc1ccc(CNC(=O)c2cccc(NC(=O)c3nsc4ccccc34)c2)cc1	.	?	-	9.2µM	.	4.6µM
C/C(Cc1ccccc1)=N\NC(=O)CNC(=O)c1ccc(Cl)cc1Cl	-	-	-	-	-	-
COc1ccc(-c2nc(CSc3nnc(C)n4c3cc3sccc34)c(C)o2)cc1	.	?	-	-	.	-
Cc1ccc(NC(=O)CNc2ccc(OC(C)C)cc2)cc1	-	-	-	23.1µM	-	?
Cc1c(C(=O)Nc2c(F)cccc2F)sc2ncn(CC(=O)N3CCCCC3)c(=O)c12	-	-	-	-	-	-
CC(C)C1Cc2c(sc3ncnc(NN)c23)CO1 (stereo not drawn)	-	?	-	12µM	-	8.2µM
O=C1Nc2ccccc2N=C(c2ccc3c(c2)OCO3)C1N(CCc1ccccc1)C(=O)CSc1ncccn1 (stereo not drawn)	?	?	-	?	?	?
CC(C)(C)c1ccc(C(=O)c2c[nH]c(C(=O)NCCCN3CCOCC3)c2)cc1	-	-	-	18µM	-	?
Cc1ccccc1C(=O)N1CCC2CC1c1cc(-c3ccc(F)cc3)ccc12 (stereo not drawn)	-	?	-	18µM	-	?
CCOc1cc(/C=N/NC(=O)c2nn(C)cc2Br)ccc1OCc1ccccc1Cl	-	-	-	16µM	-	21µM
CCn1c(SCC(=O)N2CCCC2)nc2ccccc2c1=O	-	-	-	-	-	-
Cc1ncc([N+](=O)[O-])n1S(=O)(=O)c1cc(Br)ccc1Br	-	-	-	-	-	-
O=C(Nc1ccc(Cl)cc1)C1Cc2c(-c3ccccc3)ccnc2O1 (stereo not drawn)	-	-	-	?	-	?
C=C(C)COc1ccc(-c2[nH]ncc2-c2ccccc2)c(O)c1	?	11.2µM	-	20.6µM	?	16.4µM
CC1CCCN(CCCNC(=O)c2ccc3c(c2)N(Cc2ccccc2F)C(=O)c2ccccc2S3(=O)=O)C1 (stereo not drawn)	?	?	11µM!	15µM	26µM	23µM
c1ccc2c(c1)CCCC2C1=NCCN1 (stereo not drawn)	-	-	-	-	?	-
CCOC(=O)N1CCc2c(sc3c2c(=O)n(-c2ccc(Cl)cc2)c(=O)n3CC(=O)c2ccc(F)cc2)C1	.	-	-	20.6µM	.	?
C=C1CC(COc2ccc3c(C)c(Cl)c(=O)oc3c2)(c2ccccc2)OC1=O (stereo not drawn)	6.5µM	?	-	1.6µM	16µM	1.6µM
CC(=O)C[C@@H](O)CC(=O)[C@@H]1OC(=O)[C@H](C)CCCCc2ccccc21	-	-	-	-	-	-
CCOc1cc(N2CCOCC2)c(OCC)cc1NC(=O)c1ccc(OC)cc1	-	-	-	7.31µM	-	6.51µM
CCCCNc1c(-c2ccc(Sc3ccc(OC)cc3)cc2)nc2cc(C)ccn12	?	?	-	-	?	?
SMILES	HT1080 IDH1KD tx	TGFb SMAD3 inh	HepG2 viability	DT40 TDP1 no CPT	HT1080-NT tox	TDP1 cell CPT
CCCCN(C)C(=O)C1CCCN(S(=O)(=O)c2ccc3c(c2)CC(C)N3C(=O)C2CC2)C1 (stereo not drawn)	-	-	-	?	-	?
O=C(Nc1ccc(-c2nc3ccccc3[nH]2)cc1)c1ccco1	-	-	-	14.6µM	?	14.6µM
COc1ccc(CNC(=O)COc2ccc(C(=O)c3ccc(F)cc3)cc2)cc1	5.2µM	?	-	4.6µM	?	2.6µM
COc1ccc(CNC(=O)c2ccc(CS(=O)(=O)c3ccccc3OC)o2)cc1	.	-	-	?	.	-
Cc1ncc2c(c1CNS(=O)(=O)N(C)C)CCN(C(=O)c1ccc(F)cc1Cl)C2	.	.	.	-	.	-[9.04 µM]
Cc1cc(-c2ccc(N=Nc3c(S(=O)(=O)O)cc4cc(S(=O)(=O)O)cc(N)c4c3O)c(C)c2)ccc1N=Nc1c(S(=O)(=O)O)cc2cc(S(=O)(=O)O)cc(N)c2c1O	.	.	.	9.4µM	.	9.4µM
Cc1ccn2cc(-c3cccc(S(=O)(=O)N4CC(C)OC(C)C4)c3)nc2c1 (stereo not drawn)	-	?	-	?	?	?
NC1CCc2ccccc21 (stereo not drawn)	.	-	-	?	.	-
O=C(NC1CCCCC1)N1CCNCC1	-	-	-	-	-	-
O=C1NN(c2ccc(F)cc2)C(=O)/C1=C/c1cccs1	-	-	-	-	-	-
Cc1ccc(NC(=O)c2ccc(Cn3cc(Br)cn3)o2)cc1	-	-	-	21µM	-	?
Cc1ccc(Nc2nc(N)c3ccccc3n2)cc1C	?	?	-	23µM	-	15µM
c1ccc(Cc2nc3ccccc3o2)cc1	-	-	-	-	-	-
CCc1ccc(/C=N/NC(=S)NCCc2ccccc2)cc1	-	-	-	16.4µM	-	?
CC(=O)NC(CCc1ccc(Cl)c(Cl)c1)c1cccc(O)c(=O)c1 (stereo not drawn)	?	-	-	7.31µM	?	23.1µM
CCOC(=O)c1c(Nc2ccc(C)c(C)c2)nnc(-c2ccccc2)c1-c1ccccc1	.	-	-	16.4µM	.	?
O=C(NCCCN1CCN(c2ccccc2F)CC1)C1CCN(S(=O)(=O)c2cccs2)CC1	-	-	-	?	-	13µM
COc1ccc(N2CCN(C(=O)C3CCN(S(=O)(=O)c4cn(C)cn4)CC3)CC2)cc1	.	-	-	-	.	-
N#Cc1c(Nc2ccccc2C(F)(F)F)s[nH]c1=O	?	20µM	-	21µM	-	21µM
CCOc1cc(N2CCOCC2)c(OCC)cc1NC(=O)c1nc2nc(C)cc(C)n2n1	-	?	-	23.1µM	-	?
COC(=O)C1OCOC2C(C(=O)OC)OCOC12 (stereo not drawn)	-	-	-	-	-	-
Cn1nc(-c2ccccc2)cc1NC(=O)[C@@H]1O[C@H](CO)[C@H](O)[C@H](O)[C@H]1O	-	-	-	-	-	-
COc1ccc(CNC(=O)C2CCN(c3nc4ccccc4[nH]3)CC2)c(OC)c1	.	-	-	?	.	18.4µM
